# Measured values: PubChem BioAssay
# The source made the active and inactive calls.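 The calls were made as follows, unless noted: active = visual image review flags a hit and inhibition of aggregation exceeds 20%; inconclusive = visual hit but inhibition at or below 20%; inactive = no hit on visual image review.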
# Tests used:
# [1] = inhibitors of TNFa-induced NFkB p65 translocation, primary screen, imaging, HUVEC, MLSMR starter and 10KST1 sets (AID 438;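 active = inhibition above 20% together with a positive visual image hit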;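 also: compound added about 3h40 before a 20 min TNFalpha stimulation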;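 as to inhibition: signal is the nuclear over cytoplasmic p65 intensity ratio per well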); settings: HUVEC TNFa-induced p65 nuclear translocation; cell count: measured here: nuclei count (cytotoxicity indicator), at 2.08 µM; inhibition: at 2 µM, stronger effect = higher value, 0% TNFa-plus-vehicle, 100% no-TNFa wells
# [2] = inhibitors of mutant huntingtin aggregation, primary screen, imaging, exon1htt(103Q)mCFP cells, high-content imaging (AID 483); settings: exon1htt(103Q)mCFP cell line, aggregate imaging, at 2 µM; inhibition of aggregation: stronger effect = higher value; nuclei count: measured here: cell count, toxicity;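 also: compound exposure lasted 3 days before fixation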;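 as to nuclei count: percent of the per-plate median nuclei count of sample wells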
# [3] = inhibitors of E-selectin induction by TNFa, primary screen, imaging, HUVEC, immunofluorescence, MLSMR starter and 10KST1 sets (AID 487;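 active = visually confirmed hit in the image check and inhibition above 20%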;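 as to inhibition: signal is fraction of cell area covered by stained E-selectin grains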;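 as to nuclei count: 100% = median nuclei count of all wells on the same plate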); settings: HUVEC TNFalpha-induced E-selectin immunofluorescence imaging, at 2 µM; inhibition: stronger effect = higher value; nuclei count: measured here: cell number, toxicity
# [4] = molecular target: Voltage-gated potassium channel subunit beta-2 (Rattus norvegicus) (UniProt P62483); test: KvBeta enzyme negative modulators, primary screen, biochemical, NADPH fluorescence (AID 622;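 active = fluorescence slope higher than the sample average by over 3 SD, cut at about -0.22 in these data, passing the limit was not always enough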;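 also: slope of raw intensity against log time taken from 70 to 1610 s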); settings: recombinant KvBeta, 4-cyanobenzaldehyde reduction, at 10 µM, stronger effect = higher value
# Sequence of Voltage-gated potassium channel subunit beta-2 (Rattus norvegicus) (P62483 whole entry, looked up): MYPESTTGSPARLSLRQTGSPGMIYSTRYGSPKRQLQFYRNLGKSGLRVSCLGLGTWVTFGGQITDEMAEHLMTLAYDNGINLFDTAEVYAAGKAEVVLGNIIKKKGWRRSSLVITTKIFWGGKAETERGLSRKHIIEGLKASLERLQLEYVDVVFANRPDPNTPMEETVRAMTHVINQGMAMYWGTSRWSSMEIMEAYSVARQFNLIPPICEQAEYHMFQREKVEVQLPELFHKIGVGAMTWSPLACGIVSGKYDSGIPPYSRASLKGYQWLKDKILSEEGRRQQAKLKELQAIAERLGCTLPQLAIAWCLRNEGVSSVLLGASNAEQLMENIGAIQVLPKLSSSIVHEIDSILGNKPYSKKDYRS
# [5] = molecular target: Voltage-gated potassium channel subunit beta-2 (Rattus norvegicus) (UniProt P62483); test: KvBeta positive modulators, primary screen, biochemical, NADPH fluorescence (AID 623;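 active = NADPH fluorescence slope more negative than the mean of all samples by about 3 SD, 99.7% confidence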;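 also: fluorescence intensity change per second fitted from 20 to 320 s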); settings: Recombinant KvBeta, NADPH fluorescence decrease slope, 10 min; at 10 µM; stronger effect = lower value
# [6] = molecular target: Alpha-2C adrenergic receptor (Homo sapiens) (UniProt P18825); test: modulators of alpha2C/GIRK thallium flux, primary screen, cell-based, HEK293 alpha2C/GIRK1/2 (AID 624;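 active = fluorescence slope after compound addition differing from the mean of all screened samples at 99.7% confidence, in either direction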;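 also: slope of fluorescence ratio to pre-addition baseline per second over 15 to 24 s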); settings: thallium flux BTC fluorescence, at 10 µM, actives lie on both sides
# Sequence of Alpha-2C adrenergic receptor (Homo sapiens) (P18825 whole entry, looked up): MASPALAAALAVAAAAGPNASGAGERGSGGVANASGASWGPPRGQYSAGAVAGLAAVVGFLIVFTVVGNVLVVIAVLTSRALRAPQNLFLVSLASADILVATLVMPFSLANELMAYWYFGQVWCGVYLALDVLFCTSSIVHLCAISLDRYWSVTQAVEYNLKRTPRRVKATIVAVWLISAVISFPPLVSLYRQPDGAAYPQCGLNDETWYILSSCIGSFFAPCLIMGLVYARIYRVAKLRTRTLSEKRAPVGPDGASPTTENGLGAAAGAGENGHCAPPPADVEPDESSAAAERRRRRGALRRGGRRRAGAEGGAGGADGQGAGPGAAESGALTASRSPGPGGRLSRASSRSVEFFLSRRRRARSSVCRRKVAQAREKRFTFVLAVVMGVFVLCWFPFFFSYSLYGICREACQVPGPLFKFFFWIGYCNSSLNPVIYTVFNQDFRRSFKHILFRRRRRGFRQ
# [7] = inhibitors of Sendai virus-induced IRF3 signaling, primary screen, TLR/RLR signaling modifier project, cell-based, Sendai virus stimulus, luciferase, 10K MLSCN set (AID 602276;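 active = inhibition at or above 50% at 10 µM; inactive = inhibition below 50%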;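 also: firefly luciferase from ISG56 promoter only with Renilla not read in this screen; 0% = Sendai virus plus DMSO and 100% = medium plus DMSO without virus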); settings: HEK293 RL24 IRF3 luciferase reporter, at 10 µM, stronger effect = higher value
# [8] = inhibitors of poly I:C-induced TLR3 signaling, primary screen, cell-based, poly I:C stimulus, luciferase, 10K MLSCN set (AID 602277;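 active = inhibition of the reporter signal at or above 50%; inactive = inhibition below 50%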); settings: HEK293-TLR3 RL24 IRF3 luciferase reporter, at 10 µM, stronger effect = higher value
Structure (SMILES),cell count [1],inhibition [1],inhibition of aggregation [2],nuclei count [2] [%],inhibition [3],nuclei count [3] [%],fluorescence slope [4],NADPH fluorescence slope [5],slope [6],inhibition [7],inhibition [8]
COC(=O)Nc1nnc(CCc2ccccc2)s1,547,3.2% (inactive),2.7% (inactive),107,-51.8% (inactive),113,-0.509 (inactive),-4.7e-05 (inactive),0.00467 (inactive),12.3% (inactive),2.62% (inactive)
COc1ccccc1C(=O)N1CCN=C1SCc1cccnc1,266,-0.3% (inactive),-22.1% (inactive),103,0.7% (inactive),97.2,-0.595 (inactive),-3.9e-05 (inactive),0.00599 (inactive),-7.45% (inactive),6.88% (inactive)
COc1ccc(CNc2nc3nc(C)c(Cl)c(C)n3n2)cc1OC,684,-23.3% (inactive),-2.8% (inactive),110,-4.1% (inactive),105,-0.331 (inactive),-6e-05 (inactive),0.00515 (inactive),3.08% (inactive),-10.6% (inactive)
CC(=O)c1cccc(-n2nnnc2SCC(=O)N2CCCC2)c1,720,-3.5% (inactive),-2.4% (inactive),119,-56% (inactive),106,-0.401 (inactive),-4.2e-05 (inactive),0.00357 (inactive),4.48% (inactive),14.5% (inactive)
COc1cccc(Cn2c(-c3nonc3N)nc3ccccc32)c1,306,-4.8% (inactive),-97% (inactive),1.8,-97% (inactive),113,-0.556 (inactive),-8.2e-05 (inactive),0.00614 (inactive),7.76% (inactive),57.2% (active)
Cc1ccc(CCC(=O)Nc2ccc(S(N)(=O)=O)cc2)o1,543,0% (inactive),-16.3% (inactive),111,-67.7% (inactive),99.7,-0.614 (inactive),5.3e-06 (inactive),0.00583 (inactive),-2.49% (inactive),2.2% (inactive)
CCSc1nncn1/N=C/c1ccc(OC)c(OC)c1,403,-9.6% (inactive),32.4% (inactive),89.8,39.9% (inactive),82.5,-0.319 (inactive),2e-05 (inactive),0.00581 (inactive),-8.45% (inactive),-5.17% (inactive)
CCn1c(NC(=O)c2cccc(Cn3cc(Cl)cn3)c2)nc2ccccc21,598,4% (inactive),13.3% (inactive),81.8,-45.1% (inactive),110,-0.506 (inactive),-5.4e-05 (inactive),0.0059 (inactive),-3.99% (inactive),-9.89% (inactive)
Cc1ccc(S(=O)(=O)c2cc3c(=O)n4ccccc4nc3n(CC3CCCO3)c2=N)cc1C (stereo not drawn),716,-1.6% (inactive),-3.3% (inactive),88.2,0.8% (inactive),106,-0.439 (inactive),-3.3e-05 (inactive),0.00461 (inactive),13.6% (inactive),23.9% (inactive)
Nc1ncnc2oc(-c3ccco3)c(-c3ccco3)c12,413,-3.3% (inactive),15.7% (inactive),84.7,-29.9% (inactive),111,-0.49 (inactive),-1.2e-05 (inactive),0.00377 (inactive),-5.47% (inactive),-31.5% (inactive)
CCOC(=O)c1cccc(NC(=O)CNS(=O)(=O)c2cccs2)c1,445,6.8% (inactive),-11.6% (inactive),108,-7.8% (inactive),134,-0.518 (inactive),-4.4e-05 (inactive),0.00596 (inactive),-11.6% (inactive),-10.2% (inactive)
CCN(CC)CCN1C(=O)C(O)=C(C(=O)c2cccs2)C1c1ccc(C)o1 (stereo not drawn),343,12.4% (inactive),-10.4% (inactive),91.9,-153% (inactive),111,-0.411 (inactive),-3.6e-05 (inactive),0.00478 (inactive),2.4% (inactive),-5.17% (inactive)
CC(C)Cn1c(=O)c(C2=NS(=O)(=O)c3ccccc3N2)c(O)c2ccccc21,407,-0.4% (inactive),10.3% (inactive),93.8,-61.6% (inactive),125,-0.353 (inactive),-0.000128 (inactive),0.00697 (inactive),15.1% (inactive),18% (inactive)
COc1ccccc1-n1c(C)nnc1SCC(=O)Nc1cccc(C(C)=O)c1,388,4.3% (inactive),3.5% (inactive),104,52.4% (inactive),95.1,-0.355 (inactive),-8e-06 (inactive),0.00484 (inactive),17.5% (inactive),13.3% (inactive)
C=CCn1c(-c2ccc(OC)cc2)nc2ccccc21,386,-3.5% (inactive),1% (inactive),96.1,-24.9% (inactive),86.4,-0.488 (inactive),-4.7e-05 (inactive),0.0046 (inactive),-24.1% (inactive),-54.6% (inactive)
CCSc1nnc2c(n1)OC=Nc1ccc(Br)cc1-2,262,-12.8% (inactive),20.4% (inactive),62.3,-24.2% (inactive),84.5,-0.38 (inactive),-3.3e-05 (inactive),0.00298 (inactive),15.5% (inactive),20.5% (inactive)
Cc1nc(N2CCC(C)CC2)c2c(C)c(C(=O)O)sc2n1,657,-4.1% (inactive),31% (inactive),66.2,-72.5% (inactive),103,-0.303 (inactive),1.1e-05 (inactive),0.00417 (inactive),14% (inactive),23.3% (inactive)
CCOC(=O)C1CCCN(C(=O)c2cc3c(=O)n4cccc(C)c4nc3n2C)C1 (stereo not drawn),218,-6% (inactive),3.5% (inactive),91.5,75.9% (active),66.5,-0.467 (inactive),-1.3e-05 (inactive),0.00547 (inactive),17.9% (inactive),23.7% (inactive)
Cc1cc(NC(=O)CSc2nccn2-c2ccc(F)cc2)no1,433,-0.3% (inactive),-13.1% (inactive),111,-184% (inactive),114,-0.6 (inactive),9.8e-06 (inactive),0.00665 (inactive),13.6% (inactive),3.73% (inactive)
O=C(c1cccnc1)N1CCc2ccccc21,414,3% (inactive),1.6% (inactive),108,24.6% (inactive),95.4,-0.468 (inactive),1.9e-05 (inactive),0.00635 (inactive),10% (inactive),43.9% (inactive)
N#Cc1cc2ccccc2nc1SCC(=O)Nc1ccccc1N1CCOCC1,448,13.7% (inactive),8.2% (inactive),100,-12.8% (inactive),106,-0.481 (inactive),-2.6e-05 (inactive),0.00662 (inactive),9.6% (inactive),9.63% (inactive)
CC(C)OC(=O)c1cccc(C(=O)O)n1,441,4.6% (inactive),-5.9% (inactive),92.5,-285% (inactive),110,-0.495 (inactive),-2.4e-05 (inactive),0.00557 (inactive),11.6% (inactive),12.7% (inactive)
O=C(CN(Cc1ccco1)C(=O)CNS(=O)(=O)c1ccc(F)cc1)NCCc1ccccc1,520,-2.1% (inactive),-2.1% (inactive),92.1,-38.5% (inactive),112,-0.481 (inactive),-2.9e-05 (inactive),0.00696 (inactive),-0.0533% (inactive),19.8% (inactive)
CCOC(=O)N1CCN(C(=O)COc2ccc(S(=O)(=O)NC(C)C)cc2)CC1,623,6.2% (inactive),-5.3% (inactive),110,11.5% (inactive),115,-0.548 (inactive),-3.6e-05 (inactive),0.00507 (inactive),10.8% (inactive),24.1% (inactive)
Cc1cc(CN2CCN(CCC#N)CC2)c(O)c(C2(C)CCCCC2)c1,527,-12.3% (inactive),5.3% (inactive),98.4,-197% (inactive),90.4,-0.541 (inactive),4e-05 (inactive),0.00432 (inactive),-14.9% (inactive),4.95% (inactive)
CCSc1nnc(-c2cccs2)o1,413,-4.5% (inactive),-4.3% (inactive),110,21.6% (inactive),111,-0.369 (inactive),-4.4e-05 (inactive),0.00573 (inactive),-21.5% (inactive),-57.7% (inactive)
CCOc1ccc(NC(=O)CN(c2cc(C)cc(C)c2)S(=O)(=O)c2c(C)noc2C)cc1,785,-1.1% (inactive),23.6% (inactive),99.2,-14.8% (inactive),105,-0.574 (inactive),1.1e-05 (inactive),0.0058 (inactive),13.8% (inactive),-22.3% (inactive)
COc1ccc(S(=O)(=O)Nc2ccccc2OC)cc1C,471,-3.3% (inactive),0.3% (inactive),96.5,-26.6% (inactive),110,-0.459 (inactive),1.9e-05 (inactive),0.00608 (inactive),16.7% (inactive),27.5% (inactive)
